Source: PubChem BioAssay (NCI)
This is part of a sample that, as a whole, favours compounds with a hit. Of some 79,000 tested, about 15% had one in any assay. Values without a mark were called inactive. Calls of active or inactive are those of the source. Cut-off read from the data, not from the text of the source: active = growth inhibition above about 70%; inactive = the rest.

Legend:
[1] = NCI Yeast Anticancer Drug Screen. Data for the rad50 strain (AID 155);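 note: 0% = growth of vehicle-only cultures of the same strain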; details: S. cerevisiae rad50 strain growth inhibition, hits give high values
Summary of the method: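 Vehicle-treated cultures provide the reference for the growth inhibition reported for compound-exposed, repair-deficient yeast.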

[2] = NCI Yeast Anticancer Drug Screen. Data for the mec2-1 strain (AID 157); details: S. cerevisiae mec2-1 strain, hits give high values
Summary of the method: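 Strain: mec2-1 (DNA repair/cell cycle alteration). Compound exposure, then growth measured; inhibition expressed relative to vehicle.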

[3] = NCI Yeast Anticancer Drug Screen. Data for the sgs1 mgt1 strain (AID 161);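 note: 0% = growth of cultures given vehicle only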; details: S. cerevisiae sgs1 mgt1 strain, hits give high values
Summary of the method: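 Mutant yeast exposed to compound; growth scored against vehicle-only wells.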

[4] = NCI Yeast Anticancer Drug Screen. Data for the cln2 rad14 strain (AID 165);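 note: 0% = growth equal to vehicle treated cultures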; details: S. cerevisiae cln2 rad14 strain, hits give high values
Summary of the method: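 Compounds are applied to the cln2 rad14 yeast strain, and growth is then compared with that of vehicle-treated cultures to give inhibition.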

[5] = NCI Yeast Anticancer Drug Screen. Data for the bub3 strain (AID 167); details: S. cerevisiae bub3 mutant strain, hits give high values
Summary of the method: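 Mutant yeast screening strain plus compound; vehicle-treated cultures serve as the 0% inhibition reference.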

[6] = NCI Yeast Anticancer Drug Screen. Data for the mlh1 rad18 strain (AID 175); details: S. cerevisiae mlh1 rad18 strain growth inhibition, hits give high values
Summary of the method: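 Read-out is yeast growth inhibition, calculated against vehicle-only controls. The compound was applied to a strain engineered with DNA damage repair alterations.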

[7] = at 5.0 µM (retest, dose inferred, filed as 0.5)
[8] = at 50.0 µM (retest, dose inferred, filed as 5.0)

SMILES | growth inhibition [1, 7] [%] | growth inhibition [1, 8] | growth inhibition ([1]; at 50.0 µM) | growth inhibition [2, 7] [%] | growth inhibition [2, 8] | growth inhibition ([2]; at 50.0 µM) | growth inhibition [3, 7] [%] | growth inhibition [3, 8] | growth inhibition ([3]; at 50.0 µM) | growth inhibition [4, 7] [%] | growth inhibition [4, 8] | growth inhibition ([4]; at 50.0 µM) | growth inhibition [5, 7] [%] | growth inhibition [5, 8] | growth inhibition ([5]; at 50.0 µM) | growth inhibition [6, 7] | growth inhibition [6, 8] | growth inhibition ([6]; at 50.0 µM)
Oc1ccc(CCCCCc2ccc(O)cc2)cc1 | 4 | 99% (active) | 99.5% (active) | 15 | 100% (active) | 99.6% (active) | 17 | 100% (active) | 99.7% (active) | 1 | 99% (active) | 99.2% (active) | 13 | 100% (active) | 99.6% (active) | 7% | 99% (active) | 99.5% (active)
COc1ccc(C2=NN(c3ccccc3)C[N+](c3ccc(OC)cc3)=N2)cc1 | 22 | 72% (active) | 96.5% (active) | -7 | 51% | 97.5% (active) | 9 | 48% | 97.7% (active) | 10 | 96% (active) | 96.4% (active) | -10 | 99% (active) | 97.7% (active) | 6% | 84% (active) | 96.8% (active)
CCCCCCCCCCCCn1cnc2ncnc(Cl)c21 | 6 | 48% | 98.2% (active) | 7 | 54% | 99% (active) | 11 | 68% | 98.7% (active) | 2 | 28% | 98.4% (active) | -4 | 41% | 98.8% (active) | 6% | 63% | 98.6% (active)
Clc1cc(Cl)c2cc3cccc[n+]3cc2c1Cl | 0 | 19% | 90.2% (active) | -11 | 33% | 93.5% (active) | 2 | -18% | 79.2% (active) | 4 | 31% | 54.2% | -12 | 49% | 87.8% (active) | -14% | 55% | 96.1% (active)
C/C(=C\N1CCN(c2ccc(Cl)cc2)C(C)C1)C(=O)c1ccccc1 (configuration not stated) | 7 | 89% (active) | 52.9% | 4 | 92% (active) | 30.7% | 15 | 89% (active) | 79.8% (active) | -2 | 86% (active) | 27.8% | -1 | 92% (active) | 24.9% | 4% | 87% (active) | 57.3%
Cc1ccc2c(c1C)-c1c(ccc(C)c1C)C(=O)C2=O | 13 | 98% (active) | 99.3% (active) | 35 | 99% (active) | 99.4% (active) | 5 | 99% (active) | 99.7% (active) | -14 | 98% (active) | 99.6% (active) | 46 | 98% (active) | 99.5% (active) | 75% (active) | 99% (active) | 99.5% (active)
N#CCC(=O)N/N=C(/CC1(O)C(=O)Nc2c(Cl)cc(Cl)cc21)c1ccccc1 (configuration not stated) | 2 | 35% | 69.4% | 10 | 43% | 59.6% | -1 | -6% | 71.1% (active) | -7 | 23% | -20% | 3 | 22% | 26.4% | 5% | 16% | 75.2% (active)
Cc1ccc(C(=O)CC(N)C(=O)O)cc1 (configuration not stated) | -2 | 0% | 12.2% | 3 | -2% | -3% | -1 | -1% | -3.05% | 2 | 1% | 89% (active) | 2 | -2% | -2.25% | -1% | 3% | 8.95%
O=NNc1ccc(Sc2ccc3ccccc3c2)cn1 | 21 | 41% | 21.5% | 24 | 36% | 12.2% | 20 | 27% | 19.1% | 32 | 43% | 24.8% | 30 | 37% | 35% | 25% | 47% | 51.5%
